AmpC inh detg: inhibitors of E. coli AmpC beta-lactamase with detergent. AID 485294. Potency, µM (highest dose often 114 µM), for inactives: at the top dose activity change, negative = inhibition, most hits filed as inhibitors. P00811. AmpC hydrolysis of nitrocefin, absorbance 480 nm, 0.01% Triton. hit rate 0.041% among 370,000;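 further: 0% = no-compound wells and -100% = no-enzyme wells; nearly all actives have a fitted effect of over 25% in size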
Target sequence (P00811 whole entry, looked up): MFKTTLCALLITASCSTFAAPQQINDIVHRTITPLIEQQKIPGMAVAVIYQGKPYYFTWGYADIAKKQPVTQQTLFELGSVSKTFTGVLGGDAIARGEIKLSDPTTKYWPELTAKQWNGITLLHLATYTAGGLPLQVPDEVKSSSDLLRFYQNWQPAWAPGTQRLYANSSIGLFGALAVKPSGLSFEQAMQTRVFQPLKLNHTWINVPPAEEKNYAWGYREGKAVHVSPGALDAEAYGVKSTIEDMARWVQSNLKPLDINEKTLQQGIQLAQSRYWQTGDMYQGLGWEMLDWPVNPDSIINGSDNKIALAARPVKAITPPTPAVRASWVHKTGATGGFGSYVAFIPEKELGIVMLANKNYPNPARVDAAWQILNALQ
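AmpC (5.3 nM in the dispensed reagent) in 20 mM phosphate pH 7.0 with 0.01% (detergent screen) or 0.0001% Triton X-100 was preincubated with compounds for 15 min at room temperature. Nitrocefin was then added from an 800 uM solution, and hydrolysis was followed at 480 nm.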
AMA1-RON2 inh: disrupts binding of P. falciparum AMA1 to RON2; AID 720542; AlphaScreen AMA1-biotinylated RON2 peptide binding; hit rate 0.2% among 360,000; Potency, µM (series often up to 58.2 µM), for the others: at the top dose activity change, negative = inhibition, usual class: inhibitors;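 further: 0% = vehicle wells and -100% = peptide control; nearly all actives have a fitted effect of over 45% in size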
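AMA1 (3D7) with his tag at 25 nM final met compounds first, then biotinylated RON2 peptide at 25 nM; detection used donor plus acceptor beads, 10 µg/mL apiece, read by AlphaScreen after 30 min at room temperature.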
Pf growth 96h: P. falciparum growth inhibition at 96 hours; Potency, µM (highest dose often 28.7 µM), without a hit: top-dose activity change, negative = inhibition, hits mostly inhibitors; hit rate 6.9% among 320,000; P. falciparum luciferase reporter growth, 96 h; AID 504834
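Readout is luminescence from an integrated firefly luciferase in P. falciparum. Red cells, 2% hematocrit and 0.05% parasitemia final, were cultured with compound through two parasite generations (96 hours) at 37 C, 5% CO2.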
HCV inhibitor: blocks hepatitis C virus; Huh7.5.1 HCVcc-Cre infection, luciferase reporter, 44 h; hit rate 3.4% among 340,000; Potency, µM (titrated, usually from 41.8 µM), without a hit: at the top dose activity change, negative = inhibition, most hits filed as inhibitors; AID 651820
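Antiviral activity was scored by luciferase reporter output from cells infected with HCVcc-Cre (~0.5 moi) in presence of compound, 44 h infection period, cells seeded 1,000/well 4 h prior.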
Pf growth 48h: inhibits P. falciparum growth in the first generation, 48 h; hit rate 5.9% among 310,000; Potency, µM (top dose mostly 28.7 µM), without a hit: top-dose activity change, negative = inhibition, actives largely listed as inhibitors; P. falciparum luciferase growth in erythrocytes, 48 h
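Parasite viability was followed by luminescence of a genomically integrated firefly luciferase. Cultures held 0.1% parasitemia at 2% hematocrit (final), incubated under 5% CO2 at 37 C.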
AmpC no deterg: inhibitors of E. coli AmpC beta-lactamase without detergent. AmpC nitrocefin hydrolysis, absorbance 480 nm, 0.0001% Triton. Potency, µM (titrated, usually from 57.1 µM), without a hit: at the highest dose activity change, negative = inhibition, actives largely listed as inhibitors. P00811. hit rate 0.52% among 330,000;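 further: plate controls were no compound for no effect and no enzyme for full effect; nearly all actives have a fitted effect of over 20% in size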
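AmpC (5.3 nM in the dispensed reagent) in 20 mM phosphate pH 7.0 with 0.01% (detergent screen) or 0.0001% Triton X-100 was preincubated with compounds for 15 min at room temperature. Nitrocefin was then added from an 800 uM solution, and hydrolysis was followed at 480 nm.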
The depositor's hits bear a star; u = inconclusive; x = not tested or not shown; [ ] = dose if it differs, or a comment. This is a sample that favours compounds with a hit; in the whole collection about 11% have one here. The call rests on the fitted dose curve; in most records, active means well fitted curve in the direction sought with a large enough effect; inconclusive means small, poorly fitted or top-dose-only effect, or another doubt; inactive means no such curve, though single readings can be large; an effect the other way counts as inactive or inconclusive. Unless noted, on the % scale 0 is the no-effect control and ±100 the full control effect; potency means the concentration at half of the fitted maximal effect.

SMILES	AmpC inh detg	AMA1-RON2 inh	Pf growth 96h	HCV inhibitor	Pf growth 48h	AmpC no deterg
Cc1ccccc1Cn1c(=O)n(CCCCCC(=O)NCc2ccc3c(c2)OCO3)c(=O)c2sccc21	18.9%	x	x	x	x	x
O=C(Cc1ccccc1)NN1C(=O)/C(=C/c2ccccc2C(=O)O)SC1=S	3.0%	2.1%	11.7µM*	2.4%	36.8%	-20.7%
CCOc1ccccc1NC(=O)Cn1cnc2onc(-c3ccc(F)cc3)c2c1=O	20.4%	x	x	x	x	x
Cc1ccc(N(CC(=O)NCc2ccc(OC(C)C)cc2)S(=O)(=O)N(C)C)cc1	4.1%	x	x	x	x	x
CCN(Cc1cc(=O)oc2cc(C)ccc12)c1ccccc1	-0.7%	0.2%	u	22.4µM*	u	-50.1%
NC(=O)C1(N2CCCCC2)CCN(C(=O)NC2CCCCC2)CC1	1.9%	1.0%	14.7µM*	-9.9%	0.2%	-9.1%
O=C(CSc1nnc(-c2ccccc2Cl)o1)N1CCCc2ccccc21	-1.2%	x	x	x	x	x
O=S(=O)(c1ccc(N2CCCC2c2nc3ccccc3s2)nc1)N1CCOCC1 (centres undefined)	-15.4%	-10.8%	11.7µM*	u	10.4µM*	77.1%
CCOc1ccc(NC(=O)Cn2c(=O)n(-c3ccccc3)c(=O)c3ccc(C(=O)NCc4ccc5c(c4)OCO5)cc32)cc1	0.2%	x	x	x	x	x
Cc1ccccc1OCC(O)Cn1c(=N)n(Cc2ccccc2)c2ccccc21 (centres undefined)	3.8%	-23.5%	-17.4%	u	u	25.3%
Cc1ccc(NC(=O)c2cccc3c2C(=O)N(C2CCCCC2)C3)c(Cl)c1	-12.3%	-11.8%	4.65µM*	u	u	-18.7%
COc1ccc(-c2nc3ncccn3c2Nc2ccc3c(c2)OCCO3)cc1	-2.5%	-4.0%	29.8%	-6.4%	u	x
Cn1cc(CNC(=O)c2cc(-c3ccccc3)nc3ccc(Br)cc23)cn1	-10.3%	15.9%	u	u	13.1µM*	-4.0%
COc1ccccc1N=c1scc(-c2ccc(S(=O)(=O)N3CCCC3)cc2)n1C	0.3%	x	x	x	x	x
COc1ccc(C(=O)N/N=C/c2sc(N3CCOCC3)nc2-c2ccccc2)cc1OC	-1.1%	11.0%	u	u	u	-5.5%
CC1CCN(S(=O)(=O)c2ccc3c(c2)CCN3)CC1	-3.3%	x	x	x	x	x
CCC(C)NC(=O)CCc1c(C)nc2c(c(C)nn2-c2ccccc2)c1C (centres undefined)	0.4%	5.6%	-16.3%	-25.7%	u	78.3%
CC(=O)c1c(C(C)=O)c(C)n(C2CCCCC2)c1C	3.3%	-3.4%	1.47µM*	-7.9%	-18.7%	-5.7%
O=C(CNCc1cccs1)Nc1ccc(N2CCCCCC2)cc1	-3.3%	35.5µM*	13.3%	1.7%	-29.9%	7.3%
COc1ccc(N2C(=O)CN(Cc3cc(OC)c(OC)c(OC)c3)C2=S)cc1	0.7%	1.4%	10.0%	u	u	77.1%
COc1ccccc1C(=O)Nc1cc(-c2cccc(Br)c2)nn1-c1ccccc1	4.4%	x	x	x	x	x
O=C(/C=C/Nc1ccc(F)c(F)c1)c1cccs1	-3.6%	-9.7%	10.4µM*	5.4%	240.9%	-26.4%
COC(=O)[C@@]1(Cc2ccc(OC)cc2)[C@H]2c3cc(C(=O)N4CCCC4)n(CCn4cc([N+](=O)[O-])nc4C)c3C[C@H]2CN1C(=O)c1ccccc1	u	7.0%	0.586µM*	1.6%[8.37 µM]	u	10.6%
CCSc1nc2sc3c(c2c(=O)n1C1CCCCC1)CCN(C)C3	-10.8%	u	-4.8%[5.75 µM]	-25.1%	1.31µM*	60.3%
CCC1=C(OC(=O)N(CC)CC)N2C(=O)OC(=NCCc3c[nH]c4ccccc34)[C@]2(C)[C@H]2C1=CC[C@H]1C(=O)N(CC(=O)OC)C(=O)[C@H]12	-2.0%	u	14.7µM*	-12.4%	9.28µM*	185.6%
SMILES	AmpC inh detg	AMA1-RON2 inh	Pf growth 96h	HCV inhibitor	Pf growth 48h	AmpC no deterg
O=[N+]([O-])c1ccc2nc[nH]c2c1	x	28.3%	x	-10.8%	x	x
COCCn1nnnc1C(c1cccs1)N1CCN(c2nc3ccccc3s2)CC1 (centres undefined)	-3.2%	-7.8%	u	u	u	119.5%
Cc1ccc(C(=O)Nc2nc(-c3ccccn3)cs2)cc1S(=O)(=O)N1CCOCC1	-9.6%	-58.4%	0.465µM*	5.62µM*	1.65µM*	40.9%
Cc1nn(C(C)C(=O)N2CCc3ccccc32)c(C)c1[N+](=O)[O-] (centres undefined)	u	-0.2%	5.22µM*	-28.7%	u	-8.2%
O=C1/C(=C/c2ccc(O)c(O)c2)SC(=S)N1Nc1ccccc1	2.3%	u	147.0%	u	u	25.1µM*
CCOc1ccccc1NC(=O)C(C)Sc1nc2c(c(=O)[nH]1)CCCC2 (centres undefined)	-1.7%	x	x	x	x	x
COC(=O)CN1C(=O)N/C(=C/c2cc3c(cc2OC)OCO3)C1=O	3.2%	-4.7%	0.0%	11.6%	14.8%	5.0%
COC(=O)c1ccc(C2C(C#N)=C(C)NC3=C2C(=O)CC(C)(C)C3)cc1 (centres undefined)	4.0%	0.5%	9.28µM*	-7.0%	7.6%	-20.1%
COc1cc(NC(=O)Cc2ccccc2)ccc1NC(=O)c1ccccc1	-8.0%	-4.1%	10.4µM*	u	11.7%	-29.0%
COc1ccc(Cl)cc1Nc1nc2ccc(C(=O)c3ccccc3)cc2n2cnnc12	27.4%	x	x	x	x	x
COc1ccc(-n2c(N)c(C(=O)Nc3c(C)n(C)n(-c4ccccc4)c3=O)c3nc4ccccc4nc32)cc1	3.3%	1.8%	1.65µM*	-10.6%	4.65µM*	58.3%
CCSc1cc(N2CC(C)OC(C)C2)nc(-c2ccccc2Cl)n1 (centres undefined)	3.1%	-10.8%	x	u	2.08µM*	45.5%
CCOC(=O)c1c(CN2CCN(c3ccccc3)CC2)oc2cc(Br)c(O)cc12	-1.5%	-19.7%	u	u	1.65µM*	-2.3%
CNC(=O)C1CCC(Cn2c(=O)c3sccc3n(CC(=O)NCc3ccc(C)cc3)c2=O)CC1 (centres undefined)	3.3%	x	x	x	x	x
CCn1cc(C(=O)O)c(=O)c2cc(F)c(N3CCN(C(=S)NC(=O)c4ccccc4)CC3)cc21	3.4%	68.8%	u	23.1%	u	2.6%
CCN(C(=O)c1cc2c(=O)[nH]c3ccc(C)cc3c2s1)c1ccc(OC)cc1	-4.3%	9.4%	5.22µM*	u	u	-7.1%
O=C1C(Cl)=C(NCCN2CCOCC2)C(=O)c2ccccc21	-2.5%	-13.9%	u	u	u	-2.4%
COc1ccccc1NC(=O)Cc1csc(NC(=O)c2ccccc2)n1	2.0%	-7.3%	-17.6%	7.08µM*	11.6%	-29.6%
